This passage reports Potency results from PubChem BioAssay (Tox21).

Values without a mark were called inactive. Inconclusive results are not listed. Activity calls are given as the source filed them. Unless noted, calls come from the whole dose curve.

A short description of assay [1]: Nuclear factor erythroid 2-related factor 2/antioxidant responsive element (Nrf2/ARE) small molecule agonists: qHTS cell viability counter screen in human keratinocytes (AID 1919968; active = well fitted curve in the direction sought with a large enough effect in the repeat runs; an effect the other way counts as inactive or inconclusive; note: nearly all actives have a fitted effect of over 55% in size; note: potency is the fitted concentration of half-maximal effect). Summed up:
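Cells of the KeratinoSens line were plated at 1,500 per well and left for 5 h before compound transfer from DMSO stocks. After a 23 h incubation (37 C, 5% CO2), CellTiter-Fluor was added. Signal was taken as fluorescence intensity 1 h later.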
In general terms: qHTS replaces the single test concentration by a dilution series.

The nature of assay [2]: Nuclear factor erythroid 2-related factor 2/antioxidant responsive element (Nrf2/ARE) small molecule agonists: luciferase reporter gene qHTS assay in human keratinocytes (AID 1919969). Note: nearly all actives have a fitted effect of over 35% in size. Note: potency is the fitted concentration of half-maximal effect. On the technique in general: In a reporter assay the amount or activity of a reporter protein is the signal.
In assay [3] the target is KiSS-1 receptor (Homo sapiens) (UniProt Q969F8). In words: Human kisspeptin (KISS1R) small molecule agonists, calcium flux assay in KISS1R-HEK293 cells (AID 1920064; active = well fitted curve in the direction sought with a large enough effect in the repeat runs; an effect the other way counts as inactive or inconclusive). A digest of the protocol: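 Cell line: HEK293, stable human KISS1R. Dye loading 1 h at 37 C after 18 h culture. Read: kinetic fluorescence, 480/540 nm, 3 min at 1 s intervals.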
A general note: Calcium assays in cells follow changes in intracellular calcium, usually with a dye or a luminescent sensor.

Assay [4] can be described thus: G protein-coupled receptor (GPCR) small molecule agonists, calcium flux assay: HEK293 wild type cell line counter screen (AID 1920065). A digest of the protocol:
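Tox21 10K compounds, 15 concentrations each in triplicate, pin-transferred in DMSO onto dye-loaded cells; kinetic read at 480/540 nm for 3 min, 1 s intervals.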

Assay [5] is described as follows: p53 small molecule agonists, cell-based qHTS assay with human liver microsomes: qHTS cell viability counter screen (AID 1963579). Note: nearly all actives have a fitted effect of over 45% in size. A digest of the protocol: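 Metabolically activated exposure: compounds, human liver microsomes and NADPH (0.5 mg/mL final apiece) were added to p53RE-bla cells seeded 5 h earlier, left 16 h at 37 C, and then assessed for viability by CellTiter-Glo luminescence.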

Assay [6] in a line: p53 small molecule agonists, cell-based qHTS assay: qHTS cell viability counter screen (AID 1963581). Note: nearly all actives have a fitted effect of over 45% in size. Note: potency is the fitted concentration of half-maximal effect. Summed up: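 ATP content measured by luminescence in HCT-116 p53RE-bla cells treated 16 h at 37 C, same wells as the reporter screen.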
In assay [7] the target is 5-hydroxytryptamine receptor 2A (Homo sapiens) (UniProt P28223). In words: 5-hydroxytryptamine receptor 2A (HTR2A) small molecule antagonists, cell-based qHTS assay (AID 1963586). Note: nearly all actives have a fitted effect of over 45% in size. Note: potency is the fitted concentration of half-maximal effect. A digest of the protocol:
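CHO cells stably expressing human HTR2A were plated for 18 h at 37 C, then loaded with calcium dye for 1 h. Compounds were preincubated 5 min at room temperature before DOI (4 nM solution) was added. Kinetic fluorescence was read for 3 min.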

The target is the same in assay [8]. The assay is described as follows: 5-hydroxytryptamine receptor 2A (HTR2A) small molecule agonists, cell-based qHTS assay (AID 1963587). Note: nearly all actives have a fitted effect of over 30% in size. Summed up: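 HTR2A-CHO cells, plated 18 h at 37 C/5% CO2, dye-loaded 1 h at 37 C; compounds in DMSO added by pin tool (agonist mode). Intracellular calcium flux read as kinetic fluorescence on FDSS over 2 min at 1 s intervals.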

The target of assay [9] is Muscarinic acetylcholine receptor M1 (Homo sapiens) (UniProt P11229). In words: Cholinergic receptor muscarinic 1 (CHRM1) small molecule antagonists, cell-based qHTS assay (AID 1963588). Note: nearly all actives have a fitted effect of over 40% in size. A digest of the protocol:
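Compounds were tested at 15 concentrations in three independent runs. Dye-loaded CHRM1-CHO cells were exposed 5 min at room temperature before stimulation by acetylcholine added at 50nM. Intracellular calcium was read kinetically on FDSS for 3 min.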

Assay [10] has the same target. In words: Cholinergic receptor muscarinic 1 (CHRM1) small molecule agonists, cell-based qHTS assay (AID 1963589). Note: nearly all actives have a fitted effect of over 35% in size. A digest of the protocol:
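Homogeneous fluorescence calcium flux, agonist mode. Human M1-expressing CHO cells; compound dosed at 15 concentrations, three independent runs; signal sampled every 1 sec.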

Assay [11] can be described thus: cAMP Responsive Elements (CRE) small molecule agonists, cell-based qHTS assay (AID 1963590). A digest of the protocol: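 HEK 293T cells stably bearing CRE-bla were plated at 2,000 cells per well and rested 18 h. Compounds, positive controls or DMSO were added for 3 h at 37 C. LiveBLAzer B/G substrate was then loaded for 2 h at room temperature.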
The nature of assay [12]: cAMP Responsive Elements (CRE) small molecule antagonists, cell-based qHTS assay (AID 1963591; active = well fitted inhibition curve with a large enough effect in the signal ratio in the repeat runs, not every such curve was filed as active; the % refers to the signal ratio). A digest of the protocol:
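First, CRE-bla HEK293T cells settled 18 h at 37 C. Next, compound and 0.25 uM final NKH477 were applied for 3 h. Last, LiveBLAzer B/G substrate was loaded for 2 h at room temperature.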

The target of assay [13] is Beta-2 adrenergic receptor (Homo sapiens) (UniProt P07550). In words: Adrenergic beta2 receptor (ADRB2) small molecule antagonists, cell-based qHTS assay (AID 1963592). Note: series mostly up to about 92 µM; nearly all actives have a fitted effect of over 50% in size. A digest of the protocol:
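Assay format: CHO-ADRB2 cells, 18-20hr seeding at 37C/5% CO2, then compound plus 1nM isoproterenol agonist mix for 0.5hr RT. Homogeneous time-resolved fluorescence cAMP detection after 1hr, expressed as 665/615 nm ratio.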

In assay [14] the target is D(2) dopamine receptor (Homo sapiens) (UniProt P14416). The assay is described as follows: Dopamine D2 receptor (DRD2) small molecule agonists, cell-based qHTS assay (AID 1963594). Note: nearly all actives have a fitted effect of over 35% in size. A digest of the protocol: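 HEK293 cells stably expressing DRD2 were cultured 24 h at 37 C, then given Ro20-1724 (0.1 mM final) and compounds for 10 min at room temperature. NKH477 (200nM) was then added for 30 min. cAMP was read by HTRF.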

The target is the same in assay [15]. The assay is described as follows: Dopamine D2 receptor (DRD2) small molecule antagonists, cell-based qHTS assay (AID 1963595; active = well fitted inhibition curve with a large enough effect in the signal ratio in the repeat runs, with a control signal flat; the % refers to the signal ratio; note: potency is the fitted concentration of half-maximal effect). Summed up: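 Antagonist mode in DRD2-HEK293 cells: after compound addition with 0.1 mM Ro20-1724, cells received quinpirole (12 nM) and NKH477 (200 nM) for 30 min at room temperature; HTRF cAMP read after 1 h detection.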
A short description of assay [16]: p53 small molecule agonists, cell-based qHTS assay with human liver microsomes (AID 1963577). A digest of the protocol: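 In this qHTS, p53 response-element beta-lactamase cells receive test compound together with a microsome/NADPH activating system (0.5 mg/mL final each) and are incubated 16 h at 37 C before LiveBLAzer fluorescence detection.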
Assay [17] can be described thus: p53 small molecule agonists, cell-based qHTS assay with rat liver microsomes (AID 1963578). A digest of the protocol:
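Agonist mode in p53RE-bla reporter cells, with compounds co-incubated 16 h at 37 C alongside 0.5 mg/mL rat liver microsomes and 0.5 mg/mL NADPH (final), followed by a 2 h LiveBLAzer detection step.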

The nature of assay [18]: p53 small molecule agonists, cell-based qHTS assay with rat liver microsomes: qHTS cell viability counter screen (AID 1963580). Note: nearly all actives have a fitted effect of over 45% in size. Summed up:
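Luminescent ATP readout (CellTiter-Glo, 30 min at room temperature) reports viability of p53RE-bla HCT-116 cells after 16 h at 37 C with test compounds under metabolic activation by rat liver microsomes and NADPH at 0.5 mg/mL final each.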

Assay [19] in a line: p53 small molecule agonists, cell-based qHTS assay (AID 1963582; active = well fitted activation curve with a large enough effect in the signal ratio in the repeat runs, not every such curve was filed as active; the % refers to the signal ratio). A digest of the protocol: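 16 h compound exposure (37 C) of p53 response element–bla cells, preceded by 5 h recovery at 37 C/5% CO2; read-out via LiveBLAzer B/G FRET substrate, 2 h RT, fluorescence intensity.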

Muscarinic acetylcholine receptor M1 (Homo sapiens), sequence (P11229 whole entry, looked up): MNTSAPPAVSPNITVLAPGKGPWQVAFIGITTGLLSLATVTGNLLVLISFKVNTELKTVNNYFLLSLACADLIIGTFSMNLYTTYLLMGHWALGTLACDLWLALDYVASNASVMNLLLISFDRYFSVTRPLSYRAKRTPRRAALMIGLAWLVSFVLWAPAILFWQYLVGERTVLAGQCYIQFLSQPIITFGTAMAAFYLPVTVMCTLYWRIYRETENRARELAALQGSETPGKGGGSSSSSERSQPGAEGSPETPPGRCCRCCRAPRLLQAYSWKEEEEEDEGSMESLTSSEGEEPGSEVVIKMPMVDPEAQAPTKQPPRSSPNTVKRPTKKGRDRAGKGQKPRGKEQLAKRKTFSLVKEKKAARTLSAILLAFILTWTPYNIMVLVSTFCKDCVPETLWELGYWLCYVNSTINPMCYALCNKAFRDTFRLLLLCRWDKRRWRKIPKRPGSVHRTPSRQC
Beta-2 adrenergic receptor (Homo sapiens), sequence (P07550 whole entry, looked up): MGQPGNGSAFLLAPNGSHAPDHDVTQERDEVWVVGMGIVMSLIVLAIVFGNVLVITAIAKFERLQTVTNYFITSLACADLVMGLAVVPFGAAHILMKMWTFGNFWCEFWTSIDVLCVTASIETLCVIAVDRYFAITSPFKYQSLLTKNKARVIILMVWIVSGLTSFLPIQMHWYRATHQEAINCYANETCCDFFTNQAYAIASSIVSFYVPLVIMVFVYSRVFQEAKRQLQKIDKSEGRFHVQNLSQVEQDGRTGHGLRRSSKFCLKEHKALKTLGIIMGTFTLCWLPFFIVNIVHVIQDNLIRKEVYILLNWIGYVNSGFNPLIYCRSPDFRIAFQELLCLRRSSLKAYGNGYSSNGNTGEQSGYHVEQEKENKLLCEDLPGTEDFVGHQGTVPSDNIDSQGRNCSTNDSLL
KiSS-1 receptor (Homo sapiens), sequence (Q969F8 whole entry, looked up): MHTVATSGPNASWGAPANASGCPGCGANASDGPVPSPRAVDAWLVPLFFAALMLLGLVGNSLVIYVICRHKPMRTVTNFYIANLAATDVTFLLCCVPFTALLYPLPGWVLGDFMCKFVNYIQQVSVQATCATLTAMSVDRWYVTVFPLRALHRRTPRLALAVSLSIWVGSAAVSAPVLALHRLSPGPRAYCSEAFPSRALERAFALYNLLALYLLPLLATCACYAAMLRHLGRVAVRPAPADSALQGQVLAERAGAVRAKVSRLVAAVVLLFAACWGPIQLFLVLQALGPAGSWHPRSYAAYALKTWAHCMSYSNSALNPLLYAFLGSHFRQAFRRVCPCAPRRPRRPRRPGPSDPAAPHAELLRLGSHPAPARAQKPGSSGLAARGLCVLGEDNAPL
5-hydroxytryptamine receptor 2A (Homo sapiens), sequence (P28223 whole entry, looked up): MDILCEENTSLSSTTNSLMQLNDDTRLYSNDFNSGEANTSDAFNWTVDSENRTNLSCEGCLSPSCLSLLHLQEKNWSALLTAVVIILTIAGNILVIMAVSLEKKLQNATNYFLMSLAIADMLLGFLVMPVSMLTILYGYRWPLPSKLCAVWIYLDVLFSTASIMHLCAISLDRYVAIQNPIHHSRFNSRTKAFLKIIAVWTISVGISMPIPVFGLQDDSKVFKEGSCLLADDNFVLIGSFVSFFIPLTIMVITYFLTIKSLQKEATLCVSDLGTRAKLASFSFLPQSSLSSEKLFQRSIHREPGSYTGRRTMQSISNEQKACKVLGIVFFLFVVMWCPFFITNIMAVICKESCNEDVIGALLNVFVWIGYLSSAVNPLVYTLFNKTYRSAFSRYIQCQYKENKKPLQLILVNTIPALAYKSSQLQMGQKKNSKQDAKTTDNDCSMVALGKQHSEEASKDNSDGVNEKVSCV
D(2) dopamine receptor (Homo sapiens), sequence (P14416 whole entry, looked up): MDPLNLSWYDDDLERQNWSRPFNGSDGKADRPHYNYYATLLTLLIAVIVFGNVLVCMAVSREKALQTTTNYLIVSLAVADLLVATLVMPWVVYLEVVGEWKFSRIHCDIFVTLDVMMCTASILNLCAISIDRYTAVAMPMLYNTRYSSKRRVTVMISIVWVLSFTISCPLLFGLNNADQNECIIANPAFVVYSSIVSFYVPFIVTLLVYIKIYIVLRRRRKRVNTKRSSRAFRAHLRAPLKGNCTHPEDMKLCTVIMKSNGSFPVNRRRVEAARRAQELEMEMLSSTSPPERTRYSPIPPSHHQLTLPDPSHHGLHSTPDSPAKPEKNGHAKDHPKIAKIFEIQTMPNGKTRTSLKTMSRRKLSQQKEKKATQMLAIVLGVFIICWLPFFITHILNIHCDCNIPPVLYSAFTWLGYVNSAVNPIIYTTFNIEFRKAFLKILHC

Take `CCc1ccccc1N`: the Potency entry in [1], in assay [2], in assay [3], in assay [4], in [5] and in assay [6] was “inactive” throughout. The Potency entry in assay [7], in [8], in assay [9], in assay [10], in [11] and in assay [12] was “inactive” throughout. Further, the Potency entry in assay [13], in [14] and in [15] was “inactive” throughout.
`CCCCCCCCCCCCN(C)C`: the Potency result in assay [1], in assay [2], in assay [4], in assay [16], in assay [17] and in assay [5] was “inactive” throughout. Also, the Potency entry in assay [18], in assay [6], in [19], in [7], in assay [8] and in assay [9] was “inactive” throughout. In addition, the Potency result in assay [10], in [11], in [13], in [14] and in assay [15] was “inactive” throughout.
Turning to `O=C1CN=C(c2ccccc2)c2cc(Cl)ccc2N1CC1CC1`, the Potency result in assay [1], in [2], in [3], in assay [4], in assay [5] and in assay [18] was “inactive” throughout. The Potency result in assay [6], in [7], in assay [9], in assay [10], in [11] and in assay [14] was “inactive” each time. In addition, the Potency entry in assay [15] was “inactive”.
For `CN1C(=O)CN=C(c2ccccc2)c2cc([N+](=O)[O-])ccc21`, the Potency result in [1], in [2], in assay [3], in assay [4], in assay [16] and in assay [5] was “inactive” throughout. The Potency result in assay [18], in assay [6], in assay [19], in [11], in assay [12] and in assay [13] was “inactive” in each case. Further, in [14], the Potency entry is “inactive”.
Take `C[C@@H](N)[C@@H](O)c1ccccc1`: the Potency result in [1], in [2], in assay [3], in [4], in [5] and in assay [18] was “inactive” throughout. Moreover, the Potency entry in assay [6], in [7], in assay [8], in assay [10], in assay [12] and in assay [13] was “inactive” in each case. Besides, in [15], the Potency entry is “inactive”.
As to `CC1(C)CCC(Cc2ccc(Cl)cc2)C1(O)Cn1cncn1` (configuration not stated), the Potency entry in assay [1], in assay [2], in [3], in assay [4], in [18] and in assay [6] was “inactive” throughout. Also, the Potency entry in assay [9], in assay [10] and in assay [14] was “inactive” in each case. In addition, in assay [7], the Potency was 16.8 µM (active).
As to `C=CCC1=C(C)C(OC(=O)C2C(C=C(C)C)C2(C)C)CC1=O` (configuration not stated), the Potency in assay [1] is 34.4 µM (active); in assay [2] it was 23 µM (active); in assay [6] it was 28.9 µM (active); in assay [15], 57.8 µM (active). In addition, the Potency entry in [3], in assay [17], in [8], in [10] and in assay [13] was “inactive” each time.
`C[N+]1(CCF)[C@@H]2CC[C@H]1CC(OC(=O)C(O)(c1ccccc1)c1ccccc1)C2` (some centres not stated): the Potency entry in [1], in [2], in [3], in assay [16], in assay [17] and in [5] was “inactive” throughout. Further, the Potency entry in assay [18], in assay [6], in assay [19], in assay [7], in assay [8] and in assay [10] was “inactive” throughout. Further, the Potency entry in assay [11], in [12], in [13], in [14] and in assay [15] was “inactive” throughout.
